For seven molecules, growth results are on record in PubChem BioAssay (NCI).

This is part of a sample that, as a whole, favours compounds with a hit. Of some 83,000 tested, about 20% had one in any assay.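 Percent growth is the endpoint: 0 to 100 indicates growth inhibition (40 means 60% inhibition), 0 means no net growth, and negative values indicate cell death.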 A number with no mark means an inactive call. Active and inactive are the calls of the source. The calls were made as follows: active = growth percent below 10; inactive = the rest.

Test in all cases: NCI-60 one-dose screen, 48 h (100 = growth as untreated, 0 = no growth, -100 = all killed)
Conditions in all cases: 10 µM unless noted

For assay [1], the system named is NCI-H226 lung.
In assay [2] the test system is NCI-H322M lung.
Assay [3] deals with HOP-62 NSCLC.
For assay [4], the system named is NCI-H460 lung.
The test system of assay [5] is HOP-92 NSCLC.
Assay [6] deals with NCI-H522 lung.
In assay [7] the test system is A549/ATCC NSCLC.
The test system of assay [8] is 786-0 renal.
Assay [9] deals with COLO 205 colon.
The subject of assay [10] is DU-145 prostate.
For assay [11], the system named is K-562 leukemia.
Assay [12] deals with MALME-3M melanoma.
For assay [13], the system named is MDA-MB-231 breast.
The subject of assay [14] is RXF 393 renal.
The subject of assay [15] is SF-268 CNS.
The test system of assay [16] is SF-295 CNS.
Assay [17] concerns SF-539 CNS.
Assay [18] relates to UACC-257 melanoma.
Assay [19] concerns M14 melanoma.
Assay [20] deals with HCT-15 colon.

With `C=C1CC[C@H]2[C@@](C)(CCC3OC(c4ccc(OCc5cn(C6CC(OC(C)=O)C(OC(C)=O)C(COC(C)=O)O6)nn5)cc4)OC[C@]32C)[C@@H]1/C=C/C1=CCOC1=O` (stereo not given in full), the growth in assay [1] was 74.5%; in assay [2], 100%; in assay [3], 85.5%; in [4], 85.8%; in assay [5], 65.6%; in assay [6], 82.2%. In addition, the growth in assay [7] is 82.8%; in assay [8], 95.1%; in [9] it was 82.3%; in [10], 90%; in assay [11], 38.8%; in assay [12], 58%. For the same molecule, the growth was 77.9% in assay [13]; 103% in assay [14]; 90.3% in assay [15]; 61% in assay [16]; 84.8% in assay [17]; 61.6% in [18]. The values for the growth in assay [19] and in [20] were 93.9% and 77.2%, respectively.
Regarding `COc1ccc(CNS(=O)(=O)/N=C2\NC(=O)NC2=C(Cl)Cl)cc1`, the growth was 46.1% in [1]; 37.1% in [2]; 46.9% in assay [3]; 19% in [4]; -2.17% (active) in [5]; 2.05% (active) in assay [6]. Moreover, the growth in assay [7] was 25.7%; in [8], 28.8%; in [9] it was 55.4%; in assay [10], 27.9%; in [11], 13%; in assay [12] it was 76%. The growth was 22.1% in assay [13]; 39.6% in [14]; 59.6% in assay [15]; -22.9% (active) in assay [16]; -6.36% (active) in assay [17]; 54.4% in [18]. Besides, the growth in assay [19] was 25.2%; in assay [20] it was 56.1%.
Consider `O=C1Nc2ccccc2Oc2ccc(S(=O)(=O)CC3CO3)cc21` (stereo not given), for which the growth in assay [1] is 95.7%; in [2], 93.7%; in assay [3] it was 101%; in [4], 79.5%; in assay [5] it was 88.8%; in assay [6], 32.8%. Moreover, the growth in assay [7] was 77.2%; in [8], 98.1%; in [9], 50.1%; in assay [10], 61.2%; in assay [11], 18%; in assay [12] it was 87.7%. In addition, the growth in [13] was 48.4%; in assay [14], 58.1%; in [15] it was 80.2%; in assay [16], 66.3%; in [17] it was 69.7%; in assay [18], 65%. The growth in assay [19] is 57.5%; in assay [20], 21.2%.
Regarding `C#Cc1nc(C2=C(C)C(=N\O)/C(=N/O)C2)cs1`, the growth was 101% in assay [1]; 99.2% in assay [2]; 101% in assay [3]; 97% in assay [4]; 88.5% in assay [5]; 91.8% in assay [6]. Besides, the growth in [7] was 95.3%; in assay [8], -90.9% (active); in assay [9], 118%; in assay [10], 92.2%; in assay [11], 94%; in assay [12], 94.4%. Moreover, the growth in [13] was 61.4%; in [14], 104%; in assay [15], 86.1%; in [16], 101%; in assay [17], 93.9%; in assay [18], 102%. Further, the values for the growth in assay [19] and in assay [20] were 89.6% and 94.5%, respectively.
For `CC(=O)Oc1ccccc1C(=O)Nc1ccc(C(=O)/C=C/c2ccncc2)cc1`, the growth is 92.5% in [1]; 78.3% in assay [2]; 91.4% in [3]; 45.8% in assay [4]; 66.1% in assay [5]; 71.8% in assay [6]. Also, the growth in [7] was 56.5%; in assay [8], 33.9%; in assay [9] it was 66%; in assay [10] it was 35.6%; in [11], 6.54% (active); in assay [12], 86.6%. The growth is 33.6% in assay [13]; -4.73% (active) in assay [14]; 85.5% in assay [15]; 49.5% in [16]; 4.63% (active) in assay [17]; 92.4% in [18]. Besides, the growth is 30.3% in assay [19] and -23.9% (active) in [20].
As to `CCN1C(=S)N(c2ccccc2)C2NC(=O)N(/N=C/C=C/c3ccccc3OC)C21` (stereo not given), the growth in assay [1] is 98.9%; in assay [2], 94.9%; in assay [3], 80.6%; in assay [4] it was 89.2%; in assay [5], 72.3%; in assay [6] it was 89%. The growth in assay [7] was 87.9%; in [8], 96.1%; in [9], 122%; in assay [10] it was 101%; in assay [11] it was 59.2%; in assay [12], 87.2%. Further, the growth in [13] was 71.9%; in assay [14], 92.4%; in assay [15] it was 93.9%; in assay [16] it was 87.9%; in assay [17], 86.3%; in assay [18] it was 102%. The values for the growth in [19] and in [20] were 92.6% and 67.6%, respectively.
For `Cc1cc(C(=O)Nc2sc3c(c2C(N)=O)CCC(=O)C3)ccc1OCCN1CCCCC1`, the growth is 109% in [1]; 111% in assay [2]; 119% in [3]; 99.4% in assay [4]; 113% in assay [5]; 90.8% in assay [6]. The growth was 81.1% in assay [7]; 111% in assay [8]; 106% in assay [9]; 99.2% in assay [10]; 53.2% in assay [11]; 102% in [12]. For the same molecule, the growth is 101% in assay [13]; 112% in [14]; 99.4% in assay [15]; 113% in assay [16]; 94.2% in assay [17]; 107% in assay [18]. Also, the growth in assay [19] was 108%; in assay [20], 83.3%.
